40 compounds from PubChem BioAssay (NCATS) can be followed below.

Records with an inconclusive call do not appear. Unmarked numbers belong to inactive results. Calls of active or inactive are those of the source. Calls come from the whole dose curve; as a rule, active = well fitted cell-killing curve with a large enough effect; inconclusive = small, poorly fitted or top-dose-only effect, or effect the other way; inactive = no such curve, though single readings can be large or run the other way. Peptide text beside a SMILES is read from it.
Potency is the fitted concentration of half-maximal effect.

This assay is described as follows: Quantitative High-Throughput drug screen in 47 multiple myeloma cell lines against the NCATS MIPE library collection: KMM1_JCRB cell viability assay (AID 1918960). Note: nearly all actives have a fitted effect of over 30% in size. The note with it: KMM1 myeloma viability, CellTiter-Glo ATP luminescence, 48 h; series mostly up to 45.8 µM; viability (% of DMSO): at the top concentration. An excerpt:
PI: Beverly A. Mock Ph.D.
Laboratory of Cancer Biology and Genetics,
Center for Cancer Research, National Cancer Institute,
National Institute of Health, Bethesda, Maryland
Drug resistance and disease progression are common in multiple myeloma (MM) patients, underscoring the need for new therapeutic combinations. […] We hypothesized that effective combinations would reduce MYC expression and enhance p16 activity. […] These preclinical data identify potentially useful drug combinations for evaluation in drug-resistant MM and reveal potential mechanisms of combined drug sensitivity.
Described herein is the primary MIPE qHTS used to cherrypick compounds. Validated compounds were then further tested for potential synergistic activiy.
[1] Peat TJ, Gaikwad SM, Dubois W, Gyabaah-Kessie N, Zhang S, Gorjifard S, Phyo Z, Andres M, Hughitt VK, Simpson RM, Miller MA, Girvin AT, Taylor A, Williams D, D'Antonio N, Zhang Y, Rajagopalan A, Flietner E, Wilson K, Zhang X, Shinn P, Klumpp-Thomas C, McKnight C, Itkin Z, Chen L, Kazandijian D, Zhang J, Michalowski AM, Simmons JK, Keats J, Thomas CJ, Mock BA. Drug combinations identified by high-throughput screening promote cell cycle transition and upregulate Smad pathways in myeloma. Cancer Lett. 2023 Aug 1;568:216284. doi: 10.1016/j.canlet.2023.216284. Epub 2023 Jun 24. PMID: 37356470; PMCID: PMC10408729.
SEQUENCE No. (e.g., 1, 2, 3, etc.); […] (e.g., Cells, Incubation, Reagent, etc.); VALUE and DESCRIPTION.
1; Cells; 5 uL; white, solid bottom 1536-well Greiner assay plate.
2; Compounds; 23 nL; Kalypsis pin tool (Wako USA) equipped with a 1536-well pin head to transfer to the assay plates.
3; Incubation; 48 hours; 37C incubation.
4; Reagent;5uL; CellTiter Glo (Promega).
5; Detector; 425V; Luminescence; Viewlux PerkinElmer.
NOTES (numbers refer to Sequence numbers above)
1. The cell-based screening methods employed in this study were like those previously published. Briefly, the corresponding myeloma cell lines were screened in 1,536-well plates with 500 cells, 5-uL per well for inhibition of cell viability (assessed by measuring ATP levels with CellTiterGlo).
2. NCATS MIPE 4.0 library of approved and investigational drugs were added using the Kalypsis pin tool. Wells treated with DMSO only for 100% viability and media only cells for 0% viability were used as controls.
3. The assay plates were covered and incubated for 48 hours in a 37C, 5% CO2 incubator with controlled humidity.
4. After 48 hours, CellTilter-GloTM luminescent substrate mix (Promega) reagent was added to the assay plate and plates we incubated for 5 min at room temperature.
5. Signal was measured as median relative luminescence units on a ViewLux (PerkinElmer) multiplate reader.
[1] Heske CM, Davis MI, Baumgart JT, Wilson K, Gormally MV, Chen L, Zhang X, Ceribelli M, Duveau DY, Guha R, Ferrer M, Arnaldez FI, Ji J, Tran HL, Zhang Y, Mendoza A, Helman LJ, Thomas CJ. Matrix Screen Identifies Synergistic Combination of PARP Inhibitors and Nicotinamide Phosphoribosyltransferase (NAMPT) Inhibitors in Ewing Sarcoma. Clin Cancer Res. 2017 Dec 1;23(23):7301-7311. doi: 10.1158/1078-0432.CCR-17-1121. Epub 2017 Sep 12. PMID: 28899971; PMCID: PMC6636827.
(In general: In ATP-based viability assays light output follows the ATP content of the culture.)
Regarding `N=C(N)c1ccc2cc(OC(=O)c3ccc(N=C(N)N)cc3)ccc2c1`, the “viability (% of DMSO)” value is 82.6%.
As for `Clc1ccc2c(N3CCN(CCCN4CCN(c5ccnc6cc(Cl)ccc56)CC4)CC3)ccnc2c1`, the “viability (% of DMSO)” value is 94.8% [at 23.2 µM].
The same measure, in the same setting: the result for `O=C(O)c1cccnc1Nc1cccc(C(F)(F)F)c1` reads 89.1%.
Take `CCN(CC)CCOc1ccc(Nc2ncc3cc(-c4c(Cl)cccc4Cl)c(=O)n(C)c3n2)cc1`: the Potency was 0.0332 µM (active).
For `Cc1nc(-c2ccc(OCC(C)C)c(C#N)c2)sc1C(=O)O`, the “viability (% of DMSO)” value is 103%.
Turning to `NNc1nncc2ccccc12`, the “viability (% of DMSO)” value was 103%.
On the same count and under the same terms, the result for `CNC[C@H](O)c1ccc(O)c(O)c1` reads 87.6% [at 92.2 µM]; that for `CN(C)CCCC1(c2ccc(F)cc2)OCc2cc(C#N)ccc21` (stereo not given), 83.7%.
For the compound `O=c1c(O)c(-c2cc(O)c(O)c(O)c2)oc2cc(O)cc(O)c12`, the “viability (% of DMSO)” value was 105%.
Regarding `Cc1cccc(C)c1OCC(=O)N[C@@H](Cc1ccccc1)[C@@H](O)C[C@H](Cc1ccccc1)NC(=O)[C@H](C(C)C)N1CCCNC1=O`, the Potency is 6.62 µM (active).
Consider `Cc1cc(O)c2c(c1)C(=O)c1cc(O)cc(O)c1C2=O`, for which the “viability (% of DMSO)” value is 109%.
With `Cc1nc2n(c(=O)c1CCN1CCC(c3noc4cc(F)ccc34)CC1)CCCC2`, the “viability (% of DMSO)” value is 70.3%.
Still for that read-out and setting: the result for `CN1C(C(=O)Nc2ccccn2)=C(O)c2sccc2S1(=O)=O` reads 108%; that for `Cc1nccn1CC1CCc2c(c3ccccc3n2C)C1=O` (stereo not given), 105%; that for `O=C(OC1C[C@H]2CC[C@@H](C1)[N+]21CCCC1)C(O)(c1ccccc1)c1ccccc1` (stereo not given in full), 76.4%.
The same measure, in the same setting: the result for `c1ccc2[nH]c(-c3cscn3)nc2c1` reads 97.5%; that for `Nc1ccn([C@@H]2O[C@H](CO)[C@@H](O)C2O)c(=O)n1` (stereo not given in full), 107%; that for `CC(=O)NC[C@H]1CN(c2ccc(N3CCOCC3)c(F)c2)C(=O)O1`, 118%.
Regarding `Cc1c(C(=O)NN2CCCCC2)nn(-c2ccc(Cl)cc2Cl)c1-c1ccc(Cl)cc1`, the Potency is 23.5 µM (active).
With `O=c1cc(N2CCOCC2)oc2c(-c3ccccc3)cccc12`, the “viability (% of DMSO)” value is 77.5%.
Consider `CC(=O)N1CCN(c2ccc(OC[C@H]3CO[C@](Cn4ccnc4)(c4ccc(Cl)cc4Cl)O3)cc2)CC1`, for which the Potency is 5.26 µM (active).
With `Nc1ccc(S(N)(=O)=O)cc1`, the “viability (% of DMSO)” value was 111%.
Consider `Cc1c(OCC(F)(F)F)ccnc1CS(=O)c1nc2ccccc2[nH]1` (stereo not given), for which the Potency was 20.9 µM (active).
For the compound `COC(=O)[C@H](Cc1ccccc1)NC(=O)[C@@H](N)CC(=O)O` (H-Asp-Phe-OMe), the “viability (% of DMSO)” value was 115%.
For the compound `COc1ccc(C2(C#N)CCC(C(=O)O)CC2)cc1OC1CCCC1` (stereo not given), the “viability (% of DMSO)” value was 92.9%.
With `CC[C@]1(O)C[C@H]2CN(CCc3c([nH]c4ccccc34)[C@@](C(=O)OC)(c3cc4c(cc3OC)N(C=O)[C@H]3[C@@](O)(C(=O)OC)[C@H](OC(C)=O)[C@]5(CC)C=CCN6CC[C@]43[C@@H]65)C2)C1`, the Potency is 0.0469 µM (active).
As to `O=C(O)c1cc(=O)c2c(OCC(O)COc3cccc4oc(C(=O)O)cc(=O)c34)cccc2o1`, the “viability (% of DMSO)” value was 76%.
`O=C1c2c(O)cc(O)cc2OC(c2ccc(O)c(O)c2)C1O` (stereo not given): the “viability (% of DMSO)” value was 90.8%.
For the compound `CC(C)c1ccc2c(c1)c(SC(C)(C)C)c(CC(C)(C)C(=O)O)n2Cc1ccc(Cl)cc1`, the “viability (% of DMSO)” value is 85.8%.
Take `Oc1ccc2ccccc2c1SSc1c(O)ccc2ccccc12`: the Potency was 23.5 µM (active).
`O=C(O)c1cn(-c2ccc(F)cc2)c2cc(N3CCNCC3)c(F)cc2c1=O`: the “viability (% of DMSO)” value is 84.9%.
Turning to `Cc1ccc(S(=O)(=O)NC(=O)NN2CC3CCCC3C2)cc1` (stereo not given), the Potency is 23.5 µM (active).
Regarding `CCN(CCO)CCCC(C)Nc1ccnc2cc(Cl)ccc12` (stereo not given), the “viability (% of DMSO)” value was 85.7%.
Regarding `Clc1ccc(C(Cn2ccnc2)OCc2c(Cl)cccc2Cl)c(Cl)c1` (stereo not given), the Potency was 18.7 µM (active).
Take `COCCCN1CCC(NC(=O)c2cc(Cl)c(N)c3c2OCC3)CC1`: the Potency was 20.9 µM (active).
For `O=C(O)c1cccc(-c2noc(-c3ccccc3F)n2)c1`, the “viability (% of DMSO)” value was 108%.
On to `CCC1=C(C)CN(C(=O)NCCc2ccc(S(=O)(=O)NC(=O)NC3CCC(C)CC3)cc2)C1=O` (stereo not given), for which the “viability (% of DMSO)” value was 106%.
Consider `COCCCOc1ccnc(CS(=O)c2nc3ccccc3[nH]2)c1C` (stereo not given), for which the “viability (% of DMSO)” value was 81.5%.
Same read-out and setting: the result for `COC(=O)C1=C(C)NC(C)=C(C(=O)OC(C)C)C1c1cccc2nonc12` (stereo not given) reads 87.5%; that for `CCCc1cc(=O)[nH]c(=S)[nH]1`, 95.5%.
